# The supplement of paper PMC6522484
# ± gives the standard deviation of the averaged measurements.
# Assays:
# [1] = tested on: DLD1; experiment: cell viability (CellTiter-Glo) relative to plate median (fraction of plate median); higher = more viable cells; settings: 5 µM; treatment time 24 h; reporter: 7TFP
# Procedure, shortened: (§1)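 Per-well firefly luciferase or CellTiterGlo luminescence, normalised to the plate median, is what is reported. It was measured in colorectal cancer cells with stable lentiviral TCF/Wnt firefly luciferase reporters after a 24 h treatment with library compounds at a final 5 µM. The mean of two independent replicates is given.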
# [2] = tested on: HCT116; experiment: as above; settings: 5 µM; treatment time 24 h; reporter: TCF4/Wnt
# Procedure, shortened: as §1
# [3] = tested on: SW480; experiment: as above; settings: 5 µM; treatment time 24 h; reporter: 7TFP
# Procedure, shortened: as §1
# [4] = tested on: DLD1; experiment: TCF/Wnt firefly luciferase reporter signal relative to plate median (fraction of plate median); higher = higher Wnt reporter signal; settings: 5 µM; treatment time 24 h; reporter: 7TFP
# Procedure, shortened: as §1
# [5] = tested on: SW480; experiment: as above; settings: 5 µM; treatment time 24 h; reporter: 7TFP
# Procedure, shortened: as §1
structure (smiles),measurement,setting,value
CC1(C)S[C@@H]2[C@H](NC(=O)[C@H](N)c3ccc(O)cc3)C(=O)N2[C@H]1C(=O)O,cell viability,[1],0.928 ± 0.049
same,cell viability,[2],1.02 ± 0.067
same,cell viability,[3],0.95 ± 0.016
same,TCF/Wnt firefly luciferase reporter signal,[4],1.11 ± 0.092
same,TCF/Wnt firefly luciferase reporter signal,[5],1.01
CC(=O)OC[C@H]1O[C@@H](Oc2cc(OC(C)=O)c3c(=O)cc(-c4ccc(OC(C)=O)cc4)oc3c2)[C@H](OC(C)=O)[C@@H](OC(C)=O)[C@@H]1OC(C)=O,cell viability,[1],1.02 ± 0.021
same,cell viability,[2],1.11
same,cell viability,[3],0.992 ± 0.054
same,TCF/Wnt firefly luciferase reporter signal,[4],1.07 ± 0.13
same,TCF/Wnt firefly luciferase reporter signal,[5],0.938 ± 0.036
CN(CCOc1ccc(CC2SC(=O)NC2=O)cc1)c1ccccn1 (stereo not given),cell viability,[1],0.935 ± 0.03
same,cell viability,[2],0.894 ± 0.044
same,cell viability,[3],0.949 ± 0.04
same,TCF/Wnt firefly luciferase reporter signal,[4],0.899 ± 0.09
same,TCF/Wnt firefly luciferase reporter signal,[5],0.906 ± 0.15
COc1ccc([C@@H]2CC(=O)c3c(O)cc(O[C@@H]4O[C@H](CO[C@@H]5O[C@@H](C)[C@H](O)[C@@H](O)[C@H]5O)[C@@H](O)[C@H](O)[C@H]4O)cc3O2)cc1O,cell viability,[1],0.995 ± 0.0014
same,cell viability,[2],0.973 ± 0.038
same,cell viability,[3],1.02 ± 0.014
same,TCF/Wnt firefly luciferase reporter signal,[4],1.04 ± 0.17
same,TCF/Wnt firefly luciferase reporter signal,[5],0.988 ± 0.031
OCC(O)C(O)C(O)C(O)C(O)CO (stereo not given),cell viability,[1],1.05 ± 0.042
same,cell viability,[2],1.035 ± 0.0071
same,cell viability,[3],0.986 ± 0.049
same,TCF/Wnt firefly luciferase reporter signal,[4],0.9515 ± 0.005
same,TCF/Wnt firefly luciferase reporter signal,[5],1.02 ± 0.091
C[C@@H]1C[C@H]2O[C@@H]2/C=C\C=C\C(=O)Cc2c(Cl)c(O)cc(O)c2C(=O)O1 [Radicicol],cell viability,[1],1.07 ± 0.035
same,cell viability,[2],0.802 ± 0.086
same,cell viability,[3],1.07 ± 0.099
same,TCF/Wnt firefly luciferase reporter signal,[4],0.898 ± 0.16
same,TCF/Wnt firefly luciferase reporter signal,[5],0.785 ± 0.035
CC(C)[C@@H](C)/C=C/[C@@H](C)[C@H]1CC[C@H]2C3=CC=C4C[C@@H](O)CC[C@]4(C)[C@H]3CC[C@]12C,cell viability,[1],1.05 ± 0.05
same,cell viability,[2],1.03 ± 0.14
same,cell viability,[3],1.14 ± 0.099
same,TCF/Wnt firefly luciferase reporter signal,[4],0.912 ± 0.079
same,TCF/Wnt firefly luciferase reporter signal,[5],1 ± 0.083
CC1=C(C(=O)O)N2C(=O)[C@@H](NC(=O)[C@H](N)c3ccc(O)cc3)[C@H]2SC1,cell viability,[1],0.977 ± 0.016
same,cell viability,[2],0.956 ± 0.063
same,cell viability,[3],0.949 ± 0.086
same,TCF/Wnt firefly luciferase reporter signal,[4],0.907 ± 0.14
same,TCF/Wnt firefly luciferase reporter signal,[5],0.918 ± 0.13
O=C(Nc1ccccc1)Nc1ccccc1,cell viability,[1],1.02 ± 0.13
same,cell viability,[2],0.996 ± 0.048
same,cell viability,[3],1.05 ± 0.092
same,TCF/Wnt firefly luciferase reporter signal,[4],1.2 ± 0.11
same,TCF/Wnt firefly luciferase reporter signal,[5],1.01 ± 0.04
O=C(O)C1=C(CSc2nnnn2CS(=O)(=O)O)CS[C@@H]2[C@H](NC(=O)[C@H](O)c3ccccc3)C(=O)N12,cell viability,[1],0.951 ± 0.025
same,cell viability,[2],1.05 ± 0.071
same,cell viability,[3],0.973 ± 0.052
same,TCF/Wnt firefly luciferase reporter signal,[4],0.915 ± 0.023
same,TCF/Wnt firefly luciferase reporter signal,[5],0.968 ± 0.04
OCCc1ccccc1,cell viability,[1],0.986
same,cell viability,[2],0.995 ± 0.05
same,cell viability,[3],0.959 ± 0.03
same,TCF/Wnt firefly luciferase reporter signal,[4],1.16 ± 0.085
same,TCF/Wnt firefly luciferase reporter signal,[5],1.12 ± 0.092
COCCOC(=O)C1=C(C)NC(C)=C(C(=O)OC(C)C)C1c1cccc([N+](=O)[O-])c1 (stereo not given),cell viability,[1],0.9 ± 0.1
same,cell viability,[2],0.916 ± 0.16
same,cell viability,[3],0.858 ± 0.11
same,TCF/Wnt firefly luciferase reporter signal,[4],0.967 ± 0.089
same,TCF/Wnt firefly luciferase reporter signal,[5],1.12 ± 0.11
COc1ccc(-c2cc(=O)c3c(OC)c(OC)c(OC)cc3o2)cc1OC,cell viability,[1],1.01 ± 0.022
same,cell viability,[2],1.055 ± 0.0071
same,cell viability,[3],1.015 ± 0.0071
same,TCF/Wnt firefly luciferase reporter signal,[4],1.07 ± 0.13
same,TCF/Wnt firefly luciferase reporter signal,[5],1.15 ± 0.16
Cc1c(C)c2c(c(C)c1O)CCC(C)(COc1ccc(CC3SC(=O)NC3=O)cc1)O2 (stereo not given),cell viability,[1],1.05 ± 0.085
same,cell viability,[2],1.04 ± 0.071
same,cell viability,[3],1.06 ± 0.021
same,TCF/Wnt firefly luciferase reporter signal,[4],0.942 ± 0.11
same,TCF/Wnt firefly luciferase reporter signal,[5],1.04 ± 0.021
Cc1ccccc1C(OCCN(C)C)c1ccccc1 (stereo not given),cell viability,[1],1.07 ± 0.13
same,cell viability,[2],0.894 ± 0.15
same,cell viability,[3],1.01 ± 0.039
same,TCF/Wnt firefly luciferase reporter signal,[4],1.085 ± 0.0071
same,TCF/Wnt firefly luciferase reporter signal,[5],1.12 ± 0.085
CCOC(=O)N1CCC(=C2c3ccc(Cl)cc3CCc3cccnc32)CC1,cell viability,[1],0.987 ± 0.047
same,cell viability,[2],0.896 ± 0.064
same,cell viability,[3],0.962 ± 0.068
same,TCF/Wnt firefly luciferase reporter signal,[4],1.08 ± 0.19
same,TCF/Wnt firefly luciferase reporter signal,[5],0.94 ± 0.032
NC(=O)N/N=C/c1ccc([N+](=O)[O-])o1,cell viability,[1],0.894 ± 0.04
same,cell viability,[2],0.827 ± 0.13
same,cell viability,[3],0.9805 ± 0.0064
same,TCF/Wnt firefly luciferase reporter signal,[4],0.973 ± 0.11
same,TCF/Wnt firefly luciferase reporter signal,[5],1.08 ± 0.028
Nc1ccc(/N=N/c2ccccc2)c(N)n1,cell viability,[1],1.1 ± 0.2
same,cell viability,[2],1.07 ± 0.035
same,cell viability,[3],1.1 ± 0.035
same,TCF/Wnt firefly luciferase reporter signal,[4],1.285 ± 0.0071
same,TCF/Wnt firefly luciferase reporter signal,[5],1.3 ± 0.028
C=CCc1ccccc1OCC(O)CNC(C)C (stereo not given),cell viability,[1],1.03 ± 0.055
same,cell viability,[2],1.04 ± 0.035
same,cell viability,[3],0.961 ± 0.035
same,TCF/Wnt firefly luciferase reporter signal,[4],1.1 ± 0.27
same,TCF/Wnt firefly luciferase reporter signal,[5],0.852 ± 0.077
CC(C[N+](C)(C)C)OC(N)=O (stereo not given),cell viability,[1],1.14 ± 0.035
same,cell viability,[2],0.8 ± 0.48
same,cell viability,[3],1.1 ± 0.12
same,TCF/Wnt firefly luciferase reporter signal,[4],0.925 ± 0.037
same,TCF/Wnt firefly luciferase reporter signal,[5],1.05 ± 0.071
COc1cccc2c1CCC1CC(=O)CC[C@]21C (stereo not given in full),cell viability,[1],1.06 ± 0.014
same,cell viability,[2],1.02 ± 0.086
same,cell viability,[3],1.02 ± 0.035
same,TCF/Wnt firefly luciferase reporter signal,[4],0.972 ± 0.016
same,TCF/Wnt firefly luciferase reporter signal,[5],1.04 ± 0.17
O=C(O)c1cc(/N=N/c2ccc(S(=O)(=O)Nc3ccccn3)cc2)ccc1O,cell viability,[1],0.992 ± 0.0042
same,cell viability,[2],1 ± 0.078
same,cell viability,[3],1.04 ± 0.057
same,TCF/Wnt firefly luciferase reporter signal,[4],0.899 ± 0.083
same,TCF/Wnt firefly luciferase reporter signal,[5],0.837 ± 0.02
O=C(O)COCCN1CCN(C(c2ccccc2)c2ccc(Cl)cc2)CC1 (stereo not given),cell viability,[1],0.94 ± 0.054
same,cell viability,[2],0.896 ± 0.05
same,cell viability,[3],0.955 ± 0.024
same,TCF/Wnt firefly luciferase reporter signal,[4],1.04 ± 0.035
same,TCF/Wnt firefly luciferase reporter signal,[5],0.915 ± 0.033
COc1cc(O)c2c(c1)C(=O)c1cc(C)cc(O)c1C2=O,cell viability,[1],0.973 ± 0.017
same,cell viability,[2],0.979 ± 0.016
same,cell viability,[3],1.01 ± 0.12
same,TCF/Wnt firefly luciferase reporter signal,[4],0.949 ± 0.015
same,TCF/Wnt firefly luciferase reporter signal,[5],1.09 ± 0.057
C=CCCCCCCCCCCCC(O)CC(O)COC(C)=O (stereo not given),cell viability,[1],0.995 ± 0.0071
same,cell viability,[2],0.9555 ± 0.0064
same,cell viability,[3],1.005 ± 0.0071
same,TCF/Wnt firefly luciferase reporter signal,[4],0.866 ± 0.1
same,TCF/Wnt firefly luciferase reporter signal,[5],0.962 ± 0.021
C[C@]12CC[C@@H]3c4ccc(O)cc4CC[C@H]3[C@@H]1CC[C@@H]2O,cell viability,[1],0.914 ± 0.11
same,cell viability,[2],1.01 ± 0.098
same,cell viability,[3],0.949 ± 0.024
same,TCF/Wnt firefly luciferase reporter signal,[4],1.07 ± 0.092
same,TCF/Wnt firefly luciferase reporter signal,[5],1.02 ± 0.021
COc1cc2nc(N3CCN(C(=O)c4ccco4)CC3)nc(N)c2cc1OC,cell viability,[1],1.01 ± 0.097
same,cell viability,[2],1.02 ± 0.036
same,cell viability,[3],1.01 ± 0.018
same,TCF/Wnt firefly luciferase reporter signal,[4],1.11 ± 0.014
same,TCF/Wnt firefly luciferase reporter signal,[5],1.09 ± 0.028
CC12CCCC(O)(C1)C1CC(C)(C)C1CC2 (stereo not drawn) [beta-CARYOPHYLLENE ALCOHOL],cell viability,[1],0.91 ± 0.072
same,cell viability,[2],1.12 ± 0.14
same,cell viability,[3],1 ± 0.04
same,TCF/Wnt firefly luciferase reporter signal,[4],1.1 ± 0.028
same,TCF/Wnt firefly luciferase reporter signal,[5],1.04 ± 0.028
CC(=O)Nc1cc2nc3ccccc3oc-2cc1=O [N-Acetylquestiomycin A],cell viability,[1],0.985 ± 0.092
same,cell viability,[2],1.1 ± 0.057
same,cell viability,[3],1.06 ± 0.087
same,TCF/Wnt firefly luciferase reporter signal,[4],1.24 ± 0.12
same,TCF/Wnt firefly luciferase reporter signal,[5],1.145 ± 0.0071
CC(C)C[C@H](NC(=O)[C@@H]1CCCN1)C(=O)N1CCNC(=O)C1=O [Prolyl-leucyl-diketopiperazine],cell viability,[1],1.02 ± 0.035
same,cell viability,[2],0.993 ± 0.011
same,cell viability,[3],0.984 ± 0.0042
same,TCF/Wnt firefly luciferase reporter signal,[4],1.04 ± 0.13
same,TCF/Wnt firefly luciferase reporter signal,[5],1.025 ± 0.0071
CC(=O)O[C@@H]1C[C@H]2C(C)(C)C(=O)CC[C@]2(C)[C@H]2CC[C@@]3(C)[C@H](c4ccoc4)OC(=O)[C@H]4O[C@]43[C@@]21C,cell viability,[1],0.999 ± 0.086
same,cell viability,[2],0.986 ± 0.011
same,cell viability,[3],1.01 ± 0.026
same,TCF/Wnt firefly luciferase reporter signal,[4],0.949 ± 0.087
same,TCF/Wnt firefly luciferase reporter signal,[5],0.899 ± 0.021
CC1(C)C(=O)[C@H]2C[C@]3(O)C4=CC(=O)O[C@@H](c5ccoc5)[C@@]4(C)CCC3[C@](C)(C2=O)[C@H]1CC(=O)O (stereo not given in full),cell viability,[1],1.085 ± 0.0071
same,cell viability,[2],1.1 ± 0.064
same,cell viability,[3],1.05 ± 0.028
same,TCF/Wnt firefly luciferase reporter signal,[4],1.11 ± 0.099
same,TCF/Wnt firefly luciferase reporter signal,[5],0.972 ± 0.083
CC(C)NCC(O)c1cc(O)cc(O)c1 (stereo not given),cell viability,[1],0.999 ± 0.03
same,cell viability,[2],0.954 ± 0.06
same,cell viability,[3],0.976 ± 0.048
same,TCF/Wnt firefly luciferase reporter signal,[4],0.914 ± 0.11
same,TCF/Wnt firefly luciferase reporter signal,[5],0.987 ± 0.018
CN/C(=N\CCSCc1nc[nH]c1C)NC#N,cell viability,[1],1.04 ± 0.021
same,cell viability,[2],1.12 ± 0.042
same,cell viability,[3],1.04 ± 0.021
same,TCF/Wnt firefly luciferase reporter signal,[4],1.12 ± 0.18
same,TCF/Wnt firefly luciferase reporter signal,[5],1.06 ± 0.042
COc1c(O)cccc1O,cell viability,[1],0.99 ± 0.042
same,cell viability,[2],0.962 ± 0.17
same,cell viability,[3],1.01
same,TCF/Wnt firefly luciferase reporter signal,[4],1.16 ± 0.05
same,TCF/Wnt firefly luciferase reporter signal,[5],1.06 ± 0.021
